For 15 compounds, potency estimated from few doses results are on record in publication PMC11062922 (Nature Chemical Biology, 2023).

In one test the test system is STK26. Details: species or system human, MV4-11 + K-562 + COLO205 + SK-N-BE2 + OVCAR-8. The note with it: read-out: apparent Kd; compound concentrations: 100 nM and 1000 nM (sheet 'Samples'), CATDS: 0.52714165558765103; n = 1.
The subject of a further test is PKM. Set-up: species or system human, MV4-11 + K-562 + COLO205 + SK-N-BE2 + OVCAR-8. The settings on record: read-out: apparent Kd; compound concentrations: 100 nM and 1000 nM (sheet 'Samples'), CATDS: 1; n = 1.
For a further test, the system named is PRKCZ. Details: species or system human, MV4-11 + K-562 + COLO205 + SK-N-BE2 + OVCAR-8. The note with it: read-out: apparent Kd; compound concentrations:100 nM and 1000 nM (sheet 'Samples'); n = 1.
In a further test the test system is STK10. Details: species or system human, MV4-11 + K-562 + COLO205 + SK-N-BE2 + OVCAR-8. The settings on record: read-out: apparent Kd; compound concentrations: 100 nM and 1000 nM (sheet 'Samples'), CATDS: 0.394091035560725; n = 1.
In a further test the test system is SMC4. Details: species or system human, MV4-11 + K-562 + COLO205 + SK-N-BE2 + OVCAR-8. The note with it: read-out: apparent Kd; compound concentrations: 100 nM and 1000 nM (sheet 'Samples'), CATDS: 0.57123951593094102; n = 1.
The next test relates to SMC2. Set-up: species or system human, MV4-11 + K-562 + COLO205 + SK-N-BE2 + OVCAR-8. The settings on record: read-out: apparent Kd; compound concentrations: 100 nM and 1000 nM (sheet 'Samples'), CATDS: 0.46661242360410599; n = 1.
The next test has as its system PTK2. Details: species or system human, MV4-11 + K-562 + COLO205 + SK-N-BE2 + OVCAR-8. The settings on record: read-out: apparent Kd; compound concentrations: 100 nM and 1000 nM (sheet 'Samples'), CATDS: 1; n = 1.
Another test has as its system RET. Set-up: species or system human, MV4-11 + K-562 + COLO205 + SK-N-BE2 + OVCAR-8. The note with it: read-out: apparent Kd; compound concentrations:100 nM and 1000 nM (sheet 'Samples'); n = 1.
The next test concerns RAB5C. Set-up: species or system human, MV4-11 + K-562 + COLO205 + SK-N-BE2 + OVCAR-8. The settings on record: read-out: apparent Kd; compound concentrations: 100 nM and 1000 nM (sheet 'Samples'), CATDS: 1; n = 1.
The next test relates to PRKG1. Set-up: species or system human, MV4-11 + K-562 + COLO205 + SK-N-BE2 + OVCAR-8. The settings on record: read-out: apparent Kd; compound concentrations:100 nM and 1000 nM (sheet 'Samples'); n = 1.
The next test has as its system PRKCQ. Set-up: species or system human, MV4-11 + K-562 + COLO205 + SK-N-BE2 + OVCAR-8. The settings on record: read-out: apparent Kd; compound concentrations: 100 nM and 1000 nM (sheet 'Samples'), CATDS: 1; n = 1.
The subject of the next test is PRKAG1. Set-up: species or system human, MV4-11 + K-562 + COLO205 + SK-N-BE2 + OVCAR-8. The note with it: read-out: apparent Kd; compound concentrations:100 nM and 1000 nM (sheet 'Samples'); n = 1.
A further test relates to PRKAG2. Details: species or system human, MV4-11 + K-562 + COLO205 + SK-N-BE2 + OVCAR-8. The settings on record: read-out: apparent Kd; compound concentrations:100 nM and 1000 nM (sheet 'Samples'); n = 1.
The next test deals with PRKX;PRKY. Set-up: species or system human, MV4-11 + K-562 + COLO205 + SK-N-BE2 + OVCAR-8. The settings on record: read-out: apparent Kd; compound concentrations: 100 nM and 1000 nM (sheet 'Samples'), CATDS: 0.167379705383528; n = 1.
The subject of a further test is RIPK3. Set-up: species or system human, MV4-11 + K-562 + COLO205 + SK-N-BE2 + OVCAR-8. The settings on record: read-out: apparent Kd; compound concentrations: 100 nM and 1000 nM (sheet 'Samples'), CATDS: 0.41855483652365999; n = 1.
A further test deals with T1, DJA1.
T1 construct: gene DNAJA1
The note with it: read-out: apparent Kd; compound concentrations:100 nM and 1000 nM (sheet 'Lestaurtinib' of Supplementary Table 1),run:Lestaurtinib_02482_R2,Plate:MR011; n = 1.

The next test concerns PIK3CG. The settings on record: read-out: apparent Kd; compound concentrations:100 nM and 1000 nM (sheet 'Lestaurtinib' of Supplementary Table 1),run:Lestaurtinib_02487_R1,Plate:MR012; n = 1.
The test system of a further test is PIM1. The settings on record: read-out: apparent Kd; compound concentrations:100 nM and 1000 nM (sheet 'Lestaurtinib' of Supplementary Table 1),run:Lestaurtinib_02487_R1,Plate:MR012; n = 1.
For the next test, the system named is PIP4K2C. The note with it: read-out: apparent Kd; compound concentrations:100 nM and 1000 nM (sheet 'Lestaurtinib' of Supplementary Table 1),run:Lestaurtinib_02487_R1,Plate:MR012; n = 1.
Another test relates to PKN3. The settings on record: read-out: apparent Kd; compound concentrations:100 nM and 1000 nM (sheet 'Lestaurtinib' of Supplementary Table 1),run:Lestaurtinib_02487_R1,Plate:MR012; n = 1.

For `Cn1ccc(-c2cccc(Nc3ccnc4cc(-c5nccs5)ccc34)c2)n1` [GW525701_KCGS], the potency estimated from few doses in the test with STK26 is 1370 nM.

With `Cn1cc(C2=C(c3cn(C)c4ccc(OCc5ccccc5)cc34)C(=O)NC2=O)c2ccccc21` [RO0317432-000], the potency estimated from few doses in the test with PKM was 1860 nM.

On to `O=C(Nc1n[nH]c2cc(-c3cccs3)ccc12)C1CC1` [SB-731284], for which the potency estimated from few doses in the test with PRKCZ was 1850 nM.

For the compound `COc1cc2ncn(-c3cc(OCC4CCCO4)c(C(N)=O)s3)c2cc1OC` (centres unmarked) [GSK204607A], the potency estimated from few doses with STK10 is 614 nM.

For `CCCNC(=O)Nc1ccc(N(C)c2ccnc(NC3CC3)n2)cc1` [GW818933X], the potency estimated from few doses in the test on SMC4 is 1120 nM.

`N#Cc1ccc(C(=O)c2cnn(-c3ccc(F)cc3)c2N)cc1` [RO1153198-000]: the potency estimated from few doses in the test on SMC2 was 2040 nM.

With `COc1cc2c(cc1Nc1nc(Nc3cccc(F)c3C(N)=O)c3cc[nH]c3n1)N(C(=O)CN1CCN(C(C)C)CC1)CC2` [GSK1751853A], the potency estimated from few doses in the test with PTK2 was 1210 nM.

As to `Cl.O=C(Nc1ccc(Oc2ccc3[nH]c(NC(=O)c4ccccc4)nc3c2)cc1)Nc1cc(C(F)(F)F)ccc1F` [GW709042A], the potency estimated from few doses in the test with RET is 1420 nM.

With `Fc1ccc(-c2c(-c3ccncc3)n(CCN3CCOCC3)c3cccnc23)cc1` [RO1154507-000], the potency estimated from few doses in the test with RAB5C was 223 nM.

For `CCn1c(-c2nonc2N)nc2cnc(Oc3cccc(NC(=O)c4ccc(N(C)C)cc4)c3)cc21` [GSK248233A], the potency estimated from few doses in the test on PRKG1 is 227 nM.

For the compound `CO/N=C(\c1ccccc1)c1cnn(-c2ccccc2)c1N` [RO1163374-000], the potency estimated from few doses with PRKCQ is 2210 nM.

In the case of `COc1ccccc1-c1ccc2c(NC(=O)C3CC3)n[nH]c2n1` [SB-711239], the potency estimated from few doses is 1190 nM with PRKAG1 and 1270 nM in the test on PRKAG2.

With `CC1=C(C(=O)Nc2cc3cn[nH]c3cc2F)C(c2ccc(C(F)(F)F)cc2)CC(=O)N1` (centres unmarked) [GSK429286A], the potency estimated from few doses in the test with PRKX;PRKY was 2000 nM.

Turning to `c1ccc(Oc2ccc(Nc3ccnc4ccc(-c5ccccn5)cc34)cc2)cc1` [GW407034X], the potency estimated from few doses with RIPK3 was 429 nM.

Turning to Lestaurtinib, the potency estimated from few doses is 1330 nM in the test on DJA1; 1570 nM in the test with PIK3CG; 860 nM in the test with PIM1; 86.5 nM with PIP4K2C; 755 nM in the test with PKN3.
